Nrf2 activator – Nrf2 pathway activation; AREc32 ARE-luciferase reporter (MCF7-derived line), luminescence, 24 h; Potency, µM (top dose mostly 46.1 µM), inactives show top-dose activation, actives largely listed as activators; hit rate 0.31% among 410,000; AID 624171; note: % of control where 0% means no effect; nearly all actives have a fitted effect of over 65% in size
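Reporter line AREc32 (ARE-Fluc), seeded overnight in OPTI-MEM with 5% FBS; compound pin-transferred, 24 hr at 37 deg C, 5% CO2; luminescent read-out.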
PINK1 expr mod – modulators of PINK1 expression | PINK1 immunofluorescence, high-content cytometry, 24 h | Potency, µM (doses to about 76.6 µM), inactives show at the top dose activation (PINK1 increase), hits mostly activators | hit rate 0.2% among 410,000; active = well fitted activation curve with a large enough effect; inconclusive = small, poorly fitted or top-dose-only effect; cell line not stated here; note: % of control where 0% means no effect; nearly all actives have a fitted effect of over 65% in size
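PINK1 protein, normally rapidly degraded, was detected by immunofluorescence after 24 hour compound treatment of a stable cell line. Titration data (5 concentrations) came from laser-scanning cytometry, with CCCP-treated wells as controls.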
Nrf2 inh – Nrf2 pathway inhibition; A549 ARE-Fluc reporter, luciferase luminescence, 18-24 h; Potency, µM (series often up to 46 µM), inactives show at the top dose activity change, negative = inhibition, actives largely listed as inhibitors; hit rate 2.1% among 360,000; AID 504444; note: % is set by controls: 0 for no effect and ±100 for the full control effect; nearly all actives have a fitted effect of over 60% in size
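Two sequential reads on A549 ARE_Fluc cells exposed to compound for 18-24 h: a CellTiter-Fluor fluorescence read for viability, then a luciferase luminescence read for Nrf2/ARE activity.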
Epigenetic derep – regulators of epigenetic silencing causing reporter derepression in mouse cells | Potency, µM (top dose mostly 53.9 µM), inactives show top-dose GFP activation, most hits filed as activators | AID 1865 | hit rate 0.2% among 280,000 | murine LDR cells, GFP reporter derepression, 30 h; note: % of control where 0% means no effect; nearly all actives have a fitted effect of over 60% in size
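Derepression of a silenced CMV-GFP reporter in murine LDR cells is scored by enumerating GFP-positive cells with a laser-scanning microplate cytometer after 30 hours of treatment at 37 C.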
A549 viability – counter-screen for Nrf2 inhibitors: cytotoxicity in A549 cells | hit rate 0.16% among 390,000 | A549 ARE-Fluc cells, CellTiter-Fluor viability, 18-24 h | AID 504648 | Potency, µM (highest dose often 46 µM), for inactives: top-dose activity change, negative = cytotoxicity, most hits filed as inhibitors; note: % is set by controls: 0 for no effect and ±100 for the full control effect
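A549 ARE_Fluc cells in 5% FBS OPTI-MEM were exposed to compounds in concentration-response for 18-24 h at 37 deg C. Viability was read by CellTiter-Fluor fluorescence (Ex 405/Em 525) after 30 min, before the luciferase read.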
Starred values were filed as active, the others as inactive; ? = inconclusive; . = no result shown; [ ] = another dose, or the depositor's remark. Hits are enriched below; roughly 2.4% of the tested compounds scored in any of these assays. Unless noted, calls come from the whole dose curve; as a rule, active = well fitted curve in the direction sought with a large enough effect; inconclusive = small, poorly fitted or top-dose-only effect, or another doubt; inactive = no such curve, though single readings can be large; an effect the other way counts as inactive or inconclusive. Potency is the fitted concentration of half-maximal effect.

SMILES | Nrf2 activator | PINK1 expr mod | Nrf2 inh | Epigenetic derep | A549 viability
Cn1nc(-c2ccc(Cl)cc2)nc2c(=O)n(C)c(=O)nc1-2 | . | 7% | -124% | ? | 8.2µM*
O=C(NC1CC1)[C@@H]1C[C@H](Sc2nc3ccccc3[nH]2)CN1CC1CCCCC1 | . | 0% | . | . | .
O=C(Cc1ccc(Cl)cc1Cl)Nc1ccncc1Cl | 0% | 0% | 9.2µM* | . | 2%
O=c1[nH]c2cc([N+](=O)[O-])ccc2c2cc(Br)ccc12 | 3.2µM* | 1% | . | . | .
Cc1c(P(=S)(c2ccccc2)c2ccccc2)c2ccccc2n1Cc1ccccc1 | . | . | 7% | . | -3%
COc1ccc(S(=O)(=O)Nc2cccc3cccnc23)c([N+](=O)[O-])c1 | . | 3% | 7.3µM* | . | ?
O=C(CSc1nc(-c2ccc(F)cc2)[nH]c1-c1ccccc1)Nc1ccccc1 | 3% | 5% | 21µM* | 0% | -24%
Cc1nn(CC(=O)N2CCN(c3ccccn3)CC2)c(=O)c2cc3sccc3n12 | 0% | 0% | 29µM* | . | ?
COC(=O)c1ccc2nc(-c3ccco3)c(Cc3ccc(C)cc3)n2c1 | 11µM* | 1% | . | . | .
CCCc1noc2c1/C(=N\O)CC(CC(C)SCC)C2 (configuration not stated) | 0% | 5%[38.3 µM] | ? | -1% | -9%
O=C(Cc1ccc(OCCCc2ccccc2)cc1)NO | . | 2% | . | . | .
CCOc1ccc(N(CC)S(=O)(=O)N2CCCC(C(=O)Nc3cc(Cl)ccc3C)C2)cc1 (configuration not stated) | 3% | 0% | ? | -4% | -8%
COc1cccc(-n2c(SCc3ccccn3)nc3c(c2=O)SCC3)c1 | 0% | -1% | 1.8µM* | 2% | -12%
COc1ccc(C(=O)/C(C#N)=N/Nc2ccc([N+](=O)[O-])cc2)cc1 | -1% | 4.5µM* | 2.6µM* | -2% | ?
CC1Cc2cc(S(=O)(=O)CCC(=O)Nc3ccc(OC(F)(F)F)cc3)ccc2N1C(=O)C1CC1 (configuration not stated) | -1% | 4% | 23µM* | 0% | 1%
COc1ccc([N+](=O)[O-])cc1C1NN=C(c2ccccc2O)S1 (configuration not stated) | 4.5µM* | 10% | ? | 1% | -24%
Cn1c(=O)c(/C=C/c2ccc(F)cc2)nc2ccccc21 | 16% | 2% | ? | 3% | -1%
CC(C)C1N=C(c2ccc3c(c2)OCO3)CC(c2ccccc2O)N1 (configuration not stated) | ? | -4% | 23% | ? | -9%
Nc1nc2ncn(COCCO)c2c(=O)[nH]1 | . | 1% | . | . | .
CCOC(=O)c1c(C)c(C)n(Cc2cccc(OC)c2OC)c1C | 1% | 15% | ? | 0% | 9%
COCCNc1nc2c(c(=O)n(Cc3ccc(OC)cc3)c(=O)n2C)n1C | -1% | 0% | 3% | -1% | -1%
N#C/C(=C\c1ccc(-c2cccc(Cl)c2)o1)C(=O)Nc1cccc(C(F)(F)F)c1 | ? | 1% | 12% | 11µM* | 2%
C=C[C@@H]1CN2CC[C@@H]1C[C@@H]2[C@@H](O)c1ccnc2ccc(OC)cc12 | . | . | . | -3% | .
Cc1cccc(C)c1OCC(=O)Nc1cccc(S(=O)(=O)N2CCCCCC2)c1 | 0% | 1% | . | . | .
O=C(c1ccc2c(c1)OCO2)N(Cc1cc2ccc(F)cc2nc1N1CCC(O)CC1)CC1CCCO1 (configuration not stated) | . | 0% | . | . | .
SMILES | Nrf2 activator | PINK1 expr mod | Nrf2 inh | Epigenetic derep | A549 viability
Cc1cccc(-c2nc(CCNC(=O)c3ccccc3Br)cs2)c1 | -1% | 1% | . | 2% | 7%
COC(=O)C1=C(C)NC(=O)/C1=C\c1cc(C)n(-c2c(C)cccc2C)c1C | 6% | . | 23µM* | -3% | 21µM*
CCOC(=O)c1cc(-c2cccnc2)nn1-c1ccccc1 | 4% | -1% | 12µM* | -2% | 2%
Cc1ccc(NCc2ccc(O)c3ncccc23)c(F)c1 | . | . | 21µM* | . | -10%
COc1ccc(/C=C2\CCCC3C2=NN(C(=O)COC(=O)CNC(=O)c2ccccc2)C3c2ccc(OC)cc2)cc1 (configuration not stated) | 2% | -1% | 13µM* | -2% | .
COCCNC(=S)N/N=C/c1ccc(-c2ccc([N+](=O)[O-])cc2)o1 | 4% | 45µM* | 8% | ? | -9%
CC(=O)c1ccccc1NC(=O)c1ccc(OCc2c(C)noc2C)cc1 | 2% | 2% | 13µM* | . | 0%
COc1cccc(-c2ccnc(-n3ncc(C(=O)NCC(C)(C)CN(C)C)c3C)n2)c1 | . | 0% | . | . | .
O=C(NCCc1nnc2n1CCN(Cc1ccc(F)cc1)CC2)c1ccco1 | . | 0% | . | . | .
COc1cc(=O)n2c(c1C(=O)NCc1ccco1)CCN(C(=O)c1ccc(C)c(C)c1)CC2 | . | 2% | . | . | .
CN1CCN(c2ccc(NC(=O)c3ccc(-c4ccc(Cl)cc4)o3)cc2)CC1 | -3% | 3% | -9% | . | ?
COc1ccc(-c2nc3ccc(Cl)cc3c(=O)n2Cc2ccccc2)cc1COc1ccc(NC(C)=O)cc1 | . | . | -7% | . | 6%
O=[N+]([O-])c1cc(NS(=O)(=O)c2ccc(Cl)nc2)ccc1Cl | 1% | ? | 16µM* | . | ?
CCCOC(=O)c1c(NC(=O)C(C)Sc2nc(-c3ccccc3)cc(C(F)(F)F)n2)sc(C(=O)N(C)C)c1C (configuration not stated) | 3% | 1% | 21µM* | 0% | -22%
CC(/C=N/NC(=O)c1cnccn1)=C\c1ccco1 | 8.9µM* | -1% | 24% | 0% | -12%
Cc1ccc(-c2nc(CSCC(=O)N3CCOCC3)c(C)o2)cc1 | 3% | 0% | ? | 2% | .
O=C(Nc1ccccc1)C1CCCN(C(=O)c2ccc(Cl)cc2)C1 (configuration not stated) | 0% | 3% | ? | -3% | 1%
CCN(CC)S(=O)(=O)c1cccc(-c2nnc(SCCCC(=O)c3ccc(F)cc3)o2)c1 | 1% | . | 23µM* | -5% | -16%
Cc1cc(C(=O)Nc2ccccc2-c2nc(CNC(=O)C3COc4ccccc4O3)c(C)o2)c(C)o1 (configuration not stated) | . | 0% | . | . | .
CCOC(=O)Cc1csc(NC(=O)CSc2ncnc3c2cnn3-c2ccccc2Cl)n1 | 13% | 0% | 21µM* | 0% | -7%
Cc1cc(=O)c2ccccc2n1Cc1ccccc1 | 6% | -1% | 16µM* | 2% | -7%
O=C1C(=O)c2ccc(-c3ccccc3)cc2-c2ccccc21 | -3% | -3% | 21µM* | 2% | .
Cc1ccc(NC(=O)c2c(C)nc3sc(C(=O)Nc4ccc(F)cc4)c(N)c3c2-c2ccc(C)o2)c(C)c1 | 0% | 0% | 1% | 22µM* | 1%
Cc1ccc2c(c1)=N/C(=N\c1[nH]c(O)c3ccccc13)N=2 | -3% | 0% | . | . | .
CCOC(=O)N1CCN(Cc2ccc3c(c2)CN(C(=O)c2ccc4ncccc4c2)CCO3)CC1 | . | 0% | . | . | .
COc1ccc(-n2cc(C(=O)NCCc3ccc(C)cc3)c3ccccc3c2=O)cc1 | 4% | -1% | 18µM* | 0% | -2%
CC(=O)Nc1ccc(OCC(O)Cn2c(C)nc3ccccc32)cc1 (configuration not stated) | 0% | 1% | -16% | 8% | 5%
